The subject of the assay is HEK293 WT BDD-FVIII-Gluc. Briefly: secreted FVIII-Gluc luciferase Z-score vs DMSO control; higher = more FVIII-Gluc secretion. The note with it: 5 µM. On the procedure:
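Natural plant-compound library (480 compounds, ST catalogue IDs) screened on HEK293 cells stably expressing WT BDD-FVIII-Gaussia luciferase fusion at 5 µM. Secreted Gluc activity in the medium is given as a Z-score relative to DMSO controls.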
For `COc1cc2c(cc1OC)C(=O)N(C)CC2`, the “secreted FVIII-Gluc luciferase Z-score” value stood at 0.547.
In the case of `COc1c(O)cc2oc3cc(O)c(CC=C(C)C)c(O)c3c(=O)c2c1CC=C(C)C`, the “secreted FVIII-Gluc luciferase Z-score” value was found to be 0.316.
To `COc1ccc(OC)c(C2Nc3ccccc3NC3=C2C(=O)CC(C)(C)C3)c1Br` (centres undefined) belongs 0.0362.
To `CC(=O)OC1CCC2(C)C3CCC4(C)C(CC5CCCCC54C(C)=O)C3CC(=O)C2(O)C1` (centres undefined) belongs 0.153; to `CC1OC(OCC2OC(Oc3c(-c4ccc(O)c(O)c4)oc4cc(O)cc(O)c4c3=O)C(O)C(O)C2O)C(O)C(O)C1O` (centres undefined), -0.909; to `Cc1cc2c(C(C)C)c(O)c(O)c3c2c(c1-c1c(C)cc2c(C(C)C)c(O)c(O)c4c2c1OC4N)OC3N` (centres undefined), -0.0294.
Consider `COc1ccc(C2OCC3(COC(C)=O)C(C)C=C(C)C2C3C)cc1` (centres undefined), for which the “secreted FVIII-Gluc luciferase Z-score” value is -1.63.
For the compound `O=c1[nH]cnc2c1ncn2C1OC(CO)C(O)C1O` (centres undefined), the “secreted FVIII-Gluc luciferase Z-score” value is -0.0892.
Consider `Oc1cc(O)c2c(c1)O[C@H](c1ccc(O)c(O)c1)[C@@H](O)C2`, for which the “secreted FVIII-Gluc luciferase Z-score” value amounted to 0.0727.
Regarding `C=C(C)[C@H]1CC=C(C)C(=O)C1`, the “secreted FVIII-Gluc luciferase Z-score” value was found to be 0.764.
`O=c1c(O)c(-c2cccc(O)c2)oc2ccccc12`: the “secreted FVIII-Gluc luciferase Z-score” value is -0.392.
Consider `C=C1CCC(O)C/C1=C\C=C1/CCCC2(C)C1CCC2C(C)CCCC(C)C` (centres undefined), for which the “secreted FVIII-Gluc luciferase Z-score” value is -1.24.
To `COc1ccc2cc1Oc1ccc(cc1)C[C@H]1c3cc(c(OC)cc3CCN1C)Oc1c(OC)c(OC)cc3c1[C@H](C2)N(C)CC3` belongs 0.132.
For the compound `C[C@H]1C[C@]2(O[C@@H]2C)C(=O)O[C@@H]2CCN(C)C/C=C(/COC(=O)[C@]1(C)O)C2=O`, the “secreted FVIII-Gluc luciferase Z-score” value amounted to 0.213.
With `O=c1c(O)c(-c2ccc(O)cc2)oc2cc(O)cc(O)c12`, the “secreted FVIII-Gluc luciferase Z-score” value is -0.239.
For the compound `COc1ccc2c3c1OC1C(O)C=CC(C=C2)C31CCN(C)C` (centres undefined), the “secreted FVIII-Gluc luciferase Z-score” value is -0.171.
Turning to `C=C1CCC2OC2(C)CCC2C1CC2(C)C` (centres undefined), the “secreted FVIII-Gluc luciferase Z-score” value turned out to be 0.146.
With `Nc1nc2c(ncn2[C@@H]2O[C@H](COP(=O)(O)O)[C@@H](O)[C@H]2O)c(=O)[nH]1`, the “secreted FVIII-Gluc luciferase Z-score” value turned out to be 0.0522.
`CC1=C(C2=C(C)C(C(C)C)C3=C(C(=O)C(O)C3O)C2O)C(O)C2=C(C(O)C(O)C2=O)C1C(C)C` (centres undefined): the “secreted FVIII-Gluc luciferase Z-score” value was -0.542.
As to `O=C(/C=C/c1ccc(O)cc1)c1c(O)cc(O)cc1O`, the “secreted FVIII-Gluc luciferase Z-score” value is 0.157.
Take `COc1cccc(-c2oc3ccccc3c(=O)c2O)c1`: the “secreted FVIII-Gluc luciferase Z-score” value was determined as 0.776.
Turning to `COc1ccc([C@@H]2CC(=O)c3c(O)cc(O)cc3O2)cc1O`, the “secreted FVIII-Gluc luciferase Z-score” value came to 0.825.
Then `C/C(=C\CNc1ncnc2nc[nH]c12)CO`, with 0.549; and `CC1=C(/C=C/C(C)=C/C=C/C(C)=C/C(=O)O)C(C)(C)CCC1`, with -0.377.
Consider `CC1CC2(C)Oc3ccccc3C3OCC1(COC(=O)Nc1ccccc1)C(C)C32` (centres undefined), for which the “secreted FVIII-Gluc luciferase Z-score” value was -0.945.
Turning to `COc1ccc2c(C)cc(=O)oc2c1`, the “secreted FVIII-Gluc luciferase Z-score” value came out at 0.626.
To `CCC(C)(C)C(=O)O[C@H]1C[C@@H](C)C=C2C=C[C@H](C)[C@H](CC[C@@H]3C[C@@H](O)CC(=O)O3)[C@H]21` belongs -0.297; to `Nc1ccn(C2CC(O)C(COP(=O)(O)O)O2)c(=O)n1` (centres undefined), 0.357.
As to `O=c1cc(-c2ccccc2O)oc2c(O)c(O)ccc12`, the “secreted FVIII-Gluc luciferase Z-score” value was 0.356.
With `O=C(O)C1[C@H]2C[C@H]3c4[nH]c5ccccc5c4CCN3C[C@@H]2CC[C@@H]1O` (some centres undefined), the “secreted FVIII-Gluc luciferase Z-score” value turned out to be 0.257.
On to `COc1cc2c(C=O)c3c4c(cc(OC)c(OC)c4c2cc1OC)CCN3C`, for which the “secreted FVIII-Gluc luciferase Z-score” value was 0.315.
On to `O=c1c(O)c(-c2ccc(O)cc2O)oc2cc(O)cc(O)c12`, for which the “secreted FVIII-Gluc luciferase Z-score” value is 0.571.
Take `O=C(O)c1cc(=O)c2ccccc2[nH]1`: the “secreted FVIII-Gluc luciferase Z-score” value turned out to be 0.496.
As to `O=c1cc(-c2cccc(O)c2O)oc2ccccc12`, the “secreted FVIII-Gluc luciferase Z-score” value was -0.852.
In the case of `COc1ccc2c(=O)cc(-c3ccc(O)cc3)oc2c1`, the “secreted FVIII-Gluc luciferase Z-score” value worked out at 0.228.
As to `C[C@H](O)[C@H](O)[C@@H](O)c1cnc2nc(N)[nH]c(=O)c2n1`, the “secreted FVIII-Gluc luciferase Z-score” value came out at 0.588.
Regarding `COc1c2occc2cc2ccc(=O)oc12`, the “secreted FVIII-Gluc luciferase Z-score” value was found to be 0.821.
Take `C[C@H]1O[C@@H](O[C@H]2[C@@H](O)C[C@H](O[C@H]3[C@@H](O)C[C@H](O[C@H]4CC[C@@]5(C)[C@H](CC[C@@H]6[C@@H]5CC[C@]5(C)[C@@H](C7=CC(=O)OC7)CC[C@]65O)C4)O[C@@H]3C)O[C@@H]2C)C[C@H](O)[C@@H]1O`: the “secreted FVIII-Gluc luciferase Z-score” value is -4.57.
Turning to `OC1CCC2Cc3ccccc3N=C12` (centres undefined), the “secreted FVIII-Gluc luciferase Z-score” value was -0.361.

The values above are taken from the supplement of paper PMC12024529.
